The panel holds about 79,000 compounds, 15% with a hit somewhere; the sample as a whole holds those more often. Values without a mark were called inactive. Activity calls are given as the source filed them. Rule as the data show it: active = growth inhibition above about 70%; inactive = the rest.
Key:
[1] = NCI Yeast Anticancer Drug Screen. Data for the rad52 strain (AID 147);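 also: 0% = growth of vehicle-treated control cultures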; conditions: S. cerevisiae rad52 mutant growth inhibition, active compounds read high
Summary of the method: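 Yeast strain carrying a DNA damage repair alteration was exposed to test compounds. Growth inhibition was measured relative to vehicle-treated controls.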

[2] = NCI Yeast Anticancer Drug Screen. Data for the wt1 strain (AID 149);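 also: 0% = growth of vehicle-treated wt1 cultures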; conditions: S. cerevisiae wt1 strain (SPY 50644) growth inhibition, active compounds read high
Summary of the method: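 Yeast wt1 strain exposed to compounds; growth inhibition measured relative to vehicle-treated controls.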

[3] = NCI Yeast Anticancer Drug Screen. Data for the rad50EPP+ strain (AID 151);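 also: 0% = growth of vehicle-treated control cultures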; conditions: S. cerevisiae rad50 mutant strain, active compounds read high
Summary of the method: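 Yeast strain carrying rad50 alteration (rad50EPP+) exposed to compounds; growth inhibition measured relative to vehicle-treated controls.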

[4] = NCI Yeast Anticancer Drug Screen. Data for the mgt1 strain (AID 153); conditions: S. cerevisiae mgt1 mutant growth inhibition, active compounds read high
Summary of the method: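 Yeast mgt1 strain (DNA repair/cell-cycle alteration panel) exposed to compounds; growth inhibition measured relative to vehicle-treated controls.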

[5] = NCI Yeast Anticancer Drug Screen. Data for the rad50 strain (AID 155);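 also: 0% = growth of vehicle-only cultures of the same strain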; conditions: S. cerevisiae rad50 strain growth inhibition, active compounds read high
Summary of the method: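 Yeast carrying a defined DNA repair defect were exposed to test compounds, and growth was compared with vehicle-treated controls to give percent inhibition.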

[6] = NCI Yeast Anticancer Drug Screen. Data for the mec2-1 strain (AID 157); conditions: S. cerevisiae mec2-1 strain, active compounds read high
Summary of the method: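 mec2-1 yeast strain, carrying an alteration in DNA damage repair or cell cycle control, was exposed to compounds; growth inhibition was measured relative to vehicle-treated controls.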

[7] = NCI Yeast Anticancer Drug Screen. Data for the rad14 strain (AID 159);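 also: 0% = growth of vehicle-treated control cultures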; conditions: S. cerevisiae rad14 strain growth inhibition, active compounds read high
Summary of the method: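 Yeast cells carrying a defined DNA-repair defect were exposed to compounds, and growth inhibition was calculated relative to vehicle-treated control cultures.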

[8] = NCI Yeast Anticancer Drug Screen. Data for the CLN2oe strain (AID 163);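 also: 0% = growth of vehicle-only control cultures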; conditions: S. cerevisiae CLN2oe strain, active compounds read high
Summary of the method: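 Yeast cells carrying a defined cell-cycle control alteration were exposed to test compounds. Growth inhibition was scored against vehicle-treated control cultures.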

[9] = NCI Yeast Anticancer Drug Screen. Data for the cln2 rad14 strain (AID 165);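 also: 0% = growth equal to vehicle treated cultures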; conditions: S. cerevisiae cln2 rad14 strain, active compounds read high
Summary of the method: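 Yeast carrying cln2 and rad14 alterations (cell cycle control and DNA damage repair) were exposed to compounds. Growth inhibition was measured against vehicle-treated controls.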

[10] = NCI Yeast Anticancer Drug Screen. Data for the bub3 strain (AID 167); conditions: S. cerevisiae bub3 mutant strain, active compounds read high
Summary of the method: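 Compounds were applied to a genetically altered yeast strain carrying a cell-cycle control defect. Growth inhibition was scored against vehicle-treated controls.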

[11] = NCI Yeast Anticancer Drug Screen. Data for the wt2 strain (AID 169);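 also: 0% = growth of vehicle-treated yeast cultures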; conditions: S. cerevisiae wt2 strain growth inhibition, active compounds read high
Summary of the method: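 Yeast cells were exposed to test compounds, and growth inhibition was measured relative to vehicle-treated controls.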

[12] = NCI Yeast Anticancer Drug Screen. Data for the mlh1 strain (AID 171);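 also: 0% = growth of vehicle-treated control cultures of the same strain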; conditions: S. cerevisiae mlh1 strain growth inhibition, active compounds read high
Summary of the method: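 Yeast carrying a defined genetic alteration in DNA damage repair or cell cycle control were exposed to test compounds. Growth inhibition was measured relative to vehicle-treated controls.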

[13] = NCI Yeast Anticancer Drug Screen. Data for the sgs1 strain (AID 173);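 also: 0% = growth of vehicle-only control cultures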; conditions: S. cerevisiae sgs1 mutant, active compounds read high
Summary of the method: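 Yeast mutant strains carrying defined defects in DNA damage repair or cell cycle control were exposed to test compounds. Growth inhibition was scored against vehicle-treated controls.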

[14] = NCI Yeast Anticancer Drug Screen. Data for the mlh1 rad18 strain (AID 175); conditions: S. cerevisiae mlh1 rad18 strain growth inhibition, active compounds read high
Summary of the method: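 Growth inhibition of the yeast strain was measured after compound exposure and expressed relative to vehicle-treated controls. The strain carries defined defects in DNA damage repair.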

[15] = NCI Yeast Anticancer Drug Screen. Data for the rad18 strain (AID 177); conditions: S. cerevisiae rad18 mutant growth inhibition, active compounds read high
Summary of the method: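 Yeast carrying a defined DNA damage repair alteration were exposed to compounds. Growth inhibition was expressed relative to vehicle-treated controls.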

[16] = at 5.0 µM (retest, dose inferred, filed as 0.5)
[17] = at 50.0 µM (retest, dose inferred, filed as 5.0)

Work on `Cc1cc(=O)oc2c(C)c3occc(=O)c3cc12` yielded a growth inhibition ([1]; at 1.2 µM) of 1%, a growth inhibition ([1]; at 3.7 µM) of 2% and a growth inhibition ([1]; at 11.0 µM) of 17%. For the same compound, the growth inhibition ([1]; at 33.0 µM) was 48%, the growth inhibition ([1]; at 100.0 µM) was 86% (active) and the growth inhibition ([2]; at 1.2 µM) was 4%. For the same compound, the growth inhibition ([2]; at 3.7 µM) was -2%, the growth inhibition ([2]; at 11.0 µM) was 0% and the growth inhibition ([2]; at 33.0 µM) was 5%. For the same compound, the growth inhibition ([2]; at 100.0 µM) was 23%, the growth inhibition ([3]; at 1.2 µM) was -1% and the growth inhibition ([3]; at 3.7 µM) was -1%. For the same compound, the growth inhibition ([3]; at 11.0 µM) was 4%, the growth inhibition ([3]; at 33.0 µM) was 29% and the growth inhibition ([3]; at 100.0 µM) was 67%. The growth inhibition ([4]; at 1.2 µM) was -5%, the growth inhibition ([4]; at 3.7 µM) was 3% and the growth inhibition ([4]; at 11.0 µM) was -11%. For the same compound, the growth inhibition ([4]; at 33.0 µM) was -10%, the growth inhibition ([4]; at 100.0 µM) was 44% and the growth inhibition ([5]; at 1.2 µM) was -1%. It also gave a growth inhibition ([5]; at 3.7 µM) of 2%, a growth inhibition [5, 16] of 24% and a growth inhibition ([5]; at 11.0 µM) of 18%. The growth inhibition ([5]; at 33.0 µM) was 59%, the growth inhibition [5, 17] was 67% and the growth inhibition ([5]; at 50.0 µM) was 94.3% (active). For the same compound, the growth inhibition ([5]; at 100.0 µM) was 84% (active), the growth inhibition ([6]; at 1.2 µM) was -2% and the growth inhibition ([6]; at 3.7 µM) was 0%. It also gave a growth inhibition [6, 16] of -6%, a growth inhibition ([6]; at 11.0 µM) of 4% and a growth inhibition ([6]; at 33.0 µM) of 14%. For the same compound, the growth inhibition [6, 17] was 21%, the growth inhibition ([6]; at 50.0 µM) was 67.2% and the growth inhibition ([6]; at 100.0 µM) was 40%. The growth inhibition ([7]; at 1.2 µM) was 2%, the growth inhibition ([7]; at 3.7 µM) was 2% and the growth inhibition ([7]; at 11.0 µM) was 1%. It also gave a growth inhibition ([7]; at 33.0 µM) of 9%, a growth inhibition ([7]; at 100.0 µM) of 28% and a growth inhibition ([8]; at 1.2 µM) of -2%. It also gave a growth inhibition ([8]; at 3.7 µM) of -1%, a growth inhibition ([8]; at 11.0 µM) of 9% and a growth inhibition ([8]; at 33.0 µM) of 6%. The growth inhibition ([8]; at 100.0 µM) was 29%, the growth inhibition [9, 16] was -17% and the growth inhibition [9, 17] was 15%. It also gave a growth inhibition ([9]; at 50.0 µM) of 43.8%, a growth inhibition ([10]; at 1.2 µM) of -1% and a growth inhibition ([10]; at 3.7 µM) of -1%. It also gave a growth inhibition [10, 16] of 12%, a growth inhibition ([10]; at 11.0 µM) of 3% and a growth inhibition ([10]; at 33.0 µM) of 5%. The growth inhibition [10, 17] was 19%, the growth inhibition ([10]; at 50.0 µM) was 78% (active) and the growth inhibition ([10]; at 100.0 µM) was 15%. The growth inhibition ([11]; at 1.2 µM) was -1%, the growth inhibition ([11]; at 3.7 µM) was -2% and the growth inhibition ([11]; at 11.0 µM) was 1%. For the same compound, the growth inhibition ([11]; at 33.0 µM) was 10%, the growth inhibition ([11]; at 100.0 µM) was 32% and the growth inhibition ([12]; at 1.2 µM) was -1%. It also gave a growth inhibition ([12]; at 3.7 µM) of 4%, a growth inhibition ([12]; at 11.0 µM) of 2% and a growth inhibition ([12]; at 33.0 µM) of 11%. For the same compound, the growth inhibition ([12]; at 100.0 µM) was 48%, the growth inhibition ([13]; at 1.2 µM) was 0% and the growth inhibition ([13]; at 3.7 µM) was -2%. For the same compound, the growth inhibition ([13]; at 11.0 µM) was 0%, the growth inhibition ([13]; at 33.0 µM) was 6% and the growth inhibition ([13]; at 100.0 µM) was 34%. The growth inhibition [14, 16] was 11%, the growth inhibition [14, 17] was 21% and the growth inhibition ([14]; at 50.0 µM) was 63.1%. It also gave a growth inhibition ([15]; at 1.2 µM) of -1%, a growth inhibition ([15]; at 3.7 µM) of -4% and a growth inhibition ([15]; at 11.0 µM) of -2%. It also gave a growth inhibition ([15]; at 33.0 µM) of 7% and a growth inhibition ([15]; at 100.0 µM) of 40%.

— PubChem BioAssay (NCI)
